The supplement of paper PMC11555231

B1: PADI4_3_Y11S Y11S (peptide)
chain: YRDHHYRHPKSCG
B2: PADI4_3_D3S D3S (peptide)
chain: YRSHHYRHPKYCG
B3: PADI4_3_H4S H4S (peptide)
chain: YRDSHYRHPKYCG
B4: PADI4_3_H5T H5T (peptide)
chain: YRDHTYRHPKYCG
B5: PADI4_3_Y6T Y6T (peptide)
chain: YRDHHTRHPKYCG
B6: PADI4_3_R2T R2T (peptide)
chain: YTDHHYRHPKYCG
B7: PADI4_3_R7T R7T (peptide)
chain: YRDHHYTHPKYCG
B8: PADI4_3_H8T H8T (peptide)
chain: YRDHHYRTPKYCG
B9: PADI4_3_P9T P9T (peptide)
chain: YRDHHYRHTKYCG
B10: PADI4_3_K10T K10T (peptide)
chain: YRDHHYRHPTYCG
B11: PADI4_3_Y11T Y11T (peptide)
chain: YRDHHYRHPKTCG
B12: PADI4_3_D3T D3T (peptide)
chain: YRTHHYRHPKYCG
B13: PADI4_3_H4T H4T (peptide)
chain: YRDTHYRHPKYCG

Molecular target: PADI4, Q9UM07
Test: log2 enrichment score relative to parent PADI4_3 peptide (binding to PADI4); higher = tighter binding than parent
Conditions: CaCl2: 10 mM
Outline: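 Sequencing of input and eluted pools from a single triplicate round gave log2 enrichment (bound over input), expressed relative to parent as a mean with standard deviation. The NNK-randomised cyclic peptide mRNA-display library carried a C-terminal HA tag and had methionine reassigned to N-methyl-alanine. Selection was against bead-immobilised biotinylated His-tagged human PADI4 (100 nM) in HEPES/NaCl buffer with 10 mM CaCl2, DTT, Tween and blockers, washed over 10–12 h at RT.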

Sequence of PADI4, Q9UM07 (Q9UM07 whole entry): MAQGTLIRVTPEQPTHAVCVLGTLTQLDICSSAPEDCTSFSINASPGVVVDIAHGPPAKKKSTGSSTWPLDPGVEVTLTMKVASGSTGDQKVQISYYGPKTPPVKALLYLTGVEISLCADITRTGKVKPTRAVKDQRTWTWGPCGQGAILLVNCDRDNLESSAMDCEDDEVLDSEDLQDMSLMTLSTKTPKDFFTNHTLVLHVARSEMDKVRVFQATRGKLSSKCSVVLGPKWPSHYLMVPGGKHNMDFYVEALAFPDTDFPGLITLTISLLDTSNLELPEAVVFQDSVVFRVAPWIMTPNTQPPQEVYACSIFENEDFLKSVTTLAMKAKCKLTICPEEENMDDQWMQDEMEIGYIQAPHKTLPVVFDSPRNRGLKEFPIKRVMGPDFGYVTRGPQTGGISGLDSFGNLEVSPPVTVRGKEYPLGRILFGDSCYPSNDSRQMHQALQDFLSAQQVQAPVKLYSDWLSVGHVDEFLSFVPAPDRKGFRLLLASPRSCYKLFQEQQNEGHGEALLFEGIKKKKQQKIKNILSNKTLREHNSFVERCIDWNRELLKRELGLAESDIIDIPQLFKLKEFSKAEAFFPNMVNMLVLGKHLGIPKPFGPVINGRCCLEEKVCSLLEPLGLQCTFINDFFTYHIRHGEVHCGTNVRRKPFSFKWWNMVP

Row | Binder | log2 enrichment score
1 | B1 | -4.12
2 | B2 | -3.9
3 | B3 | -2.9
4 | B4 | -3.62
5 | B5 | -2.52
6 | B6 | -1.69
7 | B7 | -1.3
8 | B8 | -3.89
9 | B9 | -1.92
10 | B10 | 0.237
11 | B11 | -3.95
12 | B12 | -3.58
13 | B13 | -3.53
